This note sets out measurements from PubChem BioAssay (NCI).

Experiment in all cases: NCI-60 one-dose screen, 48 h (100 = growth as untreated, 0 = no growth, -100 = all killed)
Holding throughout (details): 10 µM unless noted

The subject of assay [1] is NCI-H23 lung.
Assay [2] concerns NCI-H226 lung.
The subject of assay [3] is NCI-H322M lung.
Assay [4] deals with HOP-62 NSCLC.
The test system of assay [5] is NCI-H460 lung.
For assay [6], the system named is HOP-92 NSCLC.
In assay [7] the test system is NCI-H522 lung.
In assay [8] the test system is 786-0 renal.
Assay [9] has as its system COLO 205 colon.
The test system of assay [10] is A549/ATCC NSCLC.

This is part of a sample that, as a whole, favours compounds with a hit. Of some 83,000 tested, about 20% had one in any assay.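 A percent growth of 40 corresponds to 60% growth inhibition; 0 means no net growth; -100 means all cells died. Active threshold: below 10.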 Values without a mark were called inactive. The source made the active and inactive calls.

With `Cc1cc(C)c2nc3nc(C)cc(C)c3c(N)c2c1`, the growth was 47.6% in assay [1]; 23.2% in [2]; 40.9% in [3]; 33.8% in assay [4]; -2.37% (active) in [5]; -1.87% (active) in assay [6]. Also, the growth in [7] is 39%; in assay [8], 28.4%; in assay [9], 16.2%.
In the case of `CN(C)c1ccc(N=Nc2ccccn2)c(O)c1`, the growth in [1] was 16.1%; in [2] it was 14.4%; in [3], 21.9%; in assay [4], 7.8% (active); in assay [5] it was 5.5% (active); in [6] it was 57.9%. For the same compound, the figures for the growth in [7], in assay [8] and in assay [9] were 27.1%, 15% and 17.3%, respectively.
On to `COc1ccc(-n2nc(C)c3c(Nc4ccc(NC(=O)Nc5cccc(C(F)(F)F)c5)cc4)ncnc32)cc1`, for which the growth was 9.95% (active) in assay [1]; 34.1% in [2]; 5.43% (active) in [3]; -37.9% (active) in assay [4]; 1.6% (active) in assay [5]; -26.4% (active) in assay [6]. Besides, the growth in assay [7] was 4.21% (active); in [10] it was -19.2% (active); in [8] it was -47.4% (active); in assay [9], -39.2% (active).
Regarding `CC(C)CC1C(=O)N2CCC[C@H]2C2(O)O[C@](NC(=O)C3C=C4c5cccc6[nH]c(Br)c(c56)C[C@H]4N(C)C3)(C(C)C)C(=O)N12` (some centres undefined), the growth is 71.1% in assay [1]; 59.5% in [2]; 71.8% in assay [3]; 82.7% in assay [4]; 57.2% in assay [5]; 66.1% in assay [6]. In addition, the growth was 53.5% in [7], 37.9% in [10] and 47.9% in [9].
On to `O=C(CCCCC(=O)N/N=C\c1ccccc1O)N/N=C\c1ccccc1O`, for which the growth in [1] was 58.4%; in assay [2], 52.9%; in assay [3] it was 27.5%; in assay [4], 39.1%; in assay [5], 12.2%; in assay [6] it was 64.4%. Also, the growth in assay [7] is 46.4%; in [10], 48.9%; in assay [8] it was 19.6%; in assay [9], 35.4%.
On to `COc1cc(-c2nc3cc(Cl)c(Cl)cc3[nH]2)ccc1OCC(=O)N=Nc1c(O)[nH]c2ccccc12`, for which the growth was -81.1% (active) in assay [1]; -27.2% (active) in assay [2]; -40.7% (active) in assay [3]; -60.2% (active) in assay [4]; -68% (active) in [5]; -67.2% (active) in [6]. Moreover, the growth is -64.3% (active) in [7], 4.16% (active) in [10], -82.6% (active) in [8] and -78% (active) in assay [9].
Consider `CC1=C/C(=C(\c2ccc(N(C)C)cc2)c2ccc([N+](C)(C)C)cc2)C=CC1=[N+](C)C`, for which the growth in assay [1] is 80.4%; in assay [2], 88.4%; in [3], 104%; in assay [4] it was 37%; in assay [5] it was 74.9%; in [6], 56.5%. Also, the growth in [7] is 97.2%; in assay [10] it was 29.2%; in assay [8], 94.7%; in [9], 66%.
As to `Cc1ccccc1COc1ccc(-c2onc(C)c2-c2ccc(Cl)cc2)cc1`, the growth in assay [1] was 73.8%; in assay [2] it was 57.2%; in [3] it was 97.6%; in [4], 51.6%; in assay [5] it was 54.7%; in assay [6] it was 72.6%. The growth is 25.5% in assay [7], 49.3% in assay [10], 75.5% in assay [8] and 71% in assay [9].
`Cn1cc(-c2nonc2-c2cn(C)c3ccc(F)cc23)c2cc(F)ccc21`: the growth in [1] was 67.6%; in [2], 51.3%; in assay [3], 97.3%; in assay [4] it was 45.6%; in assay [5], 49.9%; in assay [6], 66%. For the same compound, the growth in assay [7] was 22%; in assay [10] it was 47.9%; in assay [8] it was 85.7%; in [9], 62.4%.
`C[n+]1ccccc1/C=C/c1ccc2cccc(O)c2n1`: the growth was 103% in [1]; 86.8% in [2]; 136% in assay [3]; 91.1% in [4]; 102% in [5]; 106% in assay [6]. The growth in assay [7] is 99.8%; in assay [8] it was 104%; in [9], 63.3%.
Take `Cc1ccc(O)c(N2C(=NCc3ccco3)NS(=O)(=O)c3cnccc32)c1`: the growth in assay [1] is 95.2%; in assay [2] it was 101%; in assay [3], 114%; in assay [4], 100%; in assay [5], 104%; in assay [6], 27.7%. Besides, the growth in assay [7] is 93.3%; in assay [10] it was 83.7%; in assay [8] it was 105%; in assay [9], 125%.
Turning to `O=c1cc(CSc2nnc(SCc3cc(=O)oc4c3ccc3ccccc34)o2)c2ccc3ccccc3c2o1`, the growth in [1] is 89.9%; in assay [2] it was 83.6%; in [3], 93.3%; in assay [4], 99.2%; in assay [5] it was 104%; in assay [6], 97.6%. In addition, the growth in assay [7] was 70.1%; in [8] it was 109%; in assay [9], 106%.
Take `COc1cccc(-c2nn(C(C)(C)C)cc2-c2ccnc(NCCCNS(=O)(=O)c3ccc(C)cc3)c2)c1`: the growth in assay [1] is 105%; in [2], 101%; in assay [3], 106%; in assay [4] it was 100%; in [5], 103%; in [6], 114%. In addition, the growth in assay [7] was 99%; in [8] it was 103%; in assay [9], 121%.
